This is an account of results in the supplement of paper PMC9844399.

Where a name gives a salt, the structure may show the parent alone.
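Further: High-content confocal imaging of branched-DNA amplified FISH in 384-well plates, Hoechst-defined nuclei, score is well value minus plate DMSO median over DMSO robust SD, four wells per compound.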

For the assay, the system named is HeLa. The assay can be described thus: MALAT1 nuclear FISH intensity, robust Z-score vs DMSO; higher = more nuclear MALAT1 lncRNA, active = -3 or less. To be noted: 10 µM; 6 h.
With `O=C1CCc2c(ccc3ccccc23)O1` [Splitomycin], the “MALAT1 nuclear FISH intensity” value is -0.762 (inactive). Next, `CCCCC/C=C\C[C@@H](O)/C=C/C=C\C/C=C\CCCC(=O)O`: 0.00797 (inactive); `Nc1ccc2c3c(cccc13)C(=O)NC2=O` [4-Amino-1,8-naphthalimide]: -1.23 (inactive); `COc1cc(/C=C/c2ccccc2)oc(=O)c1` [Desmethoxyyangonin]: -2.41 (inactive).

As to `CC(C)NCC(O)COc1cccc2ccccc12` (stereo not drawn), the “MALAT1 nuclear FISH intensity” value was -1.65 (inactive). On to `CC(COc1ccccc1)N(CCCl)Cc1ccccc1` (stereo not drawn) [Phenoxybenzamine], for which the “MALAT1 nuclear FISH intensity” value was 0.36 (inactive). Next, `CCCCCC(=O)/C=C/C=C\C/C=C\C/C=C\CCCC(=O)O` [15-Ketoicosatetraenoic acid]: 0.0827 (inactive); `CCCCCCCCCCCCC/C=C/[C@@H](O)[C@H](CO)NC(C)=O` [C2 Ceramide]: 0.202 (inactive); `O=C(O)CCC/C=C\C[C@@H]1[C@@H](/C=C/[C@H](O)C2Cc3ccccc3C2)[C@@H](F)C[C@@H]1O`: -1.64 (inactive).

Consider `C[C@]12C=CC(=O)N[C@@H]1CC[C@@H]1[C@@H]2CC[C@]2(C)[C@@H](C(=O)Nc3cc(C(F)(F)F)ccc3C(F)(F)F)CC[C@@H]12` [Dutasteride], for which the “MALAT1 nuclear FISH intensity” value was -0.729 (inactive).

As for `Oc1cccc(-c2nc(N3CCOCC3)c3oc4ncccc4c3n2)c1`, the “MALAT1 nuclear FISH intensity” value is -1.86 (inactive). Next, `O=C(NCc1ncc(C(F)(F)F)cc1Cl)c1c(Cl)cccc1Cl` [Fluopicolide]: -0.978 (inactive); `CO[C@H]1/C=C/O[C@@]2(C)Oc3c(C)c(O)c4c(O)c(c(/C=N/N5CCN(C6CCCC6)CC5)c(O)c4c3C2=O)NC(=O)/C(C)=C\C=C\[C@H](C)[C@H](O)[C@@H](C)[C@@H](O)[C@@H](C)[C@H](OC(C)=O)[C@@H]1C` [Rifapentine]: -0.447 (inactive); `CN1CC2c3ccccc3Oc3ccc(Cl)cc3C2C1` (stereo not drawn) [Asenapine Maleate]: -1.04 (inactive).

Regarding `CCCCC[C@H](O)/C=C/C1=C(CCCCCCC(=O)O)C(=O)CC1` [Prostaglandin B1], the “MALAT1 nuclear FISH intensity” value was -0.084 (inactive). In the case of `N[C@@H](CC(=O)N1CCn2c(nnc2C(F)(F)F)C1)Cc1cc(F)c(F)cc1F` [Sitagliptin Phosphate], the “MALAT1 nuclear FISH intensity” value was -0.472 (inactive). Next, `NS(=O)(=O)c1cc2c(cc1C(F)(F)F)NCNS2(=O)=O` [Hydroflumethiazide]: -0.821 (inactive); `CC1=C(/C=C/C(C)=C\C=C\C(C)=C\C(=O)O)C(C)(C)CCC1` [9-cis Retinoic acid]: -1.42 (inactive); `CN(C)CC/C=C1/c2ccccc2COc2ccc(CC(=O)O)cc21` [Olopatadine]: -0.761 (inactive). With `CO[C@H]1/C=C/O[C@@]2(C)Oc3c(C)c(O)c4c(c3C2=O)C2=NC3(CCN(CC(C)C)CC3)NC2=C(NC(=O)/C(C)=C\C=C\[C@H](C)[C@H](O)[C@@H](C)[C@@H](O)[C@@H](C)[C@H](OC(C)=O)[C@@H]1C)C4=O` [Rifabutin] the figure was -0.00159 (inactive). With `CC(=O)Nc1nnc(S(N)(=O)=O)s1` [Acetazolamide] the figure was -2.08 (inactive).

For `NCC[C@H](O)C(=O)N[C@@H]1C[C@H](N)[C@@H](O[C@H]2O[C@H](CN)[C@@H](O)[C@H](O)[C@H]2O)[C@H](O)[C@H]1O[C@H]1O[C@H](CO)[C@@H](O)[C@H](N)[C@H]1O` [Amikacin Disulfate], the “MALAT1 nuclear FISH intensity” value is -0.653 (inactive). As for `CC(C)CC(=O)N[C@H](C(=O)N[C@H](C(=O)N[C@@H](CC(C)C)[C@@H](O)CC(=O)N[C@@H](C)C(=O)N[C@@H](CC(C)C)[C@@H](O)CC(=O)O)C(C)C)C(C)C` [Pepstatin], the “MALAT1 nuclear FISH intensity” value is 0.396 (inactive). With `O=C(C1CCCCC1)N1CC(=O)N2CCc3ccccc3C2C1` (stereo not drawn) [Praziquantel] the figure was -0.428 (inactive); with `O=C(O)CCCC=CCC1C(=O)CC(O)C1C=CC(O)CCc1ccccc1` (stereo not drawn) [17-Phenyl-trinor-prostaglandin E2], -0.48 (inactive); with `C[C@H](N[C@@H](CCc1ccccc1)C(=O)O)C(=O)N1CCC[C@H]1C(=O)O` [Enalaprilat Maleate], -0.501 (inactive). Take `O=c1oc2ccccc2c(O)c1Cc1c(O)c2ccccc2oc1=O` [Dicumarol]: the “MALAT1 nuclear FISH intensity” value was -1.34 (inactive). Next, `CC(=O)O[C@H]1C(=O)[C@@]2(C)[C@H]([C@H](OC(=O)c3ccccc3)[C@]3(O)C[C@H](OC(=O)[C@H](O)[C@@H](NC(=O)c4ccccc4)c4ccccc4)C(C)=C1C3(C)C)[C@]1(OC(C)=O)CO[C@@H]1C[C@@H]2O` [Taxol = Paclitaxel]: -0.638 (inactive).
